Experimental data: PubChem BioAssay (NCATS)
Results filed as inconclusive are left out. Where a call stands in place of a potency, no number is given. Activity calls are given as the source filed them. Calls follow the shape of the dose curve; as a rule, active = well fitted cell-killing curve with a large enough effect; inconclusive = small, poorly fitted or top-dose-only effect; inactive = no such curve, though single readings can be large or run the other way.
Potency is read from the fitted curve at half-maximal effect.

Assay: qHTS of pediatric cancer cell lines to identify multiple opportunities for drug repurposing: Primary screen for OHS-50 cells (AID 1347103); also: nearly all actives have a fitted effect of over 40% in size
Details: OHS-50 osteosarcoma viability, CellTiter-Glo luminescence, 48 h; series mostly up to 57.3 µM
From the text: Drug repurposing or repositioning has been offered as a strategy for drug development in oncology programs. This approach has special potential for childhood cancers and other rare or orphan diseases, where the expected return on new drug development has been a disincentive to pharmaceuticals.
In this project we exploit the poly-pharmacology of drugs to discover new indications via phenotypic screening of a panel of 19 well-characterized cell lines derived from solid tumors seen in children and adolescents. The goal is to identify approved drugs with previously unrecognized anticancer properties that has the potential to reveal new mechanisms and biological processes involved in carcinogenesis or drug resistance. We employed a titration-based paradigm (quantitative high-throughput screening or qHTS), where all compounds were tested at multiple concentrations for their effect on cell viability. Concentration-response curves (CRCs) were derived directly from the primary screen, and both potency and efficacy values were used to identify compounds with robust bioactivity profiles. We screened the NIH Chemical Genomics Center (NCGC) Pharmaceutical Collection (NPC) and Mechanism Interrogation Plate (MIPE) small molecule collections of approved and investigational compounds against these cell lines; and measured metabolically active cells after 48 hours of compound treatment as a proxy for cell viability.
Assay Submitter: Nathalia J. Martinez, National Center for Advancing Translational Sciences, National Institutes of Health, Rockville, MD, USA; email: natalia.martinez@nih.gov
[1] Shen, M et al. Quantitative high-throughput phenotypic screening of pediatric cancer cell lines identifies multiple opportunities for drug repurposing. Oncotarget 2017 Dec 19;9(4):4758-4772. PMID 29435139.
The cells were obtained from University of North Carolina (UNC), Pediatric Preclinical Testing Program (PPT), and Coriell Institute (CI).
qHTS cell viability assay:
Cells were assayed in growth media at a density of 500-1,000 cells/well. Five microliters of cells were dispensed into 1,536-well, white, solid-bottom, TC-treated plates (Greiner Bio One) using a multidrop dispenser and incubated at 37 degrees C, 5% CO2, under a humidified atmosphere for 5 hours. Twenty-three nanoliters of compounds and controls (neutral control DMSO or positive control bortezomib at final concentration of 2.3 µM) were subsequently transferred by Kalypsys pintool. For primary screens, the MIPE collection was tested at 11-point dilutions (final concentrations range from 0.78 nM to 46 µM) and the NPC collection at 8-point dilutions (final concentrations range from 0.59 nM to 46 µM). Compounds tested in follow-up screens were assayed at 11-point dilutions. Cells were incubated for 48 hours, followed by addition of 3 µL of CellTiter-Glo (Promega). After a 15 min incubation at room temperature, samples were analyzed for luminescence intensity using a ViewLux High-throughput CCD imager equipped with clear filters.
In the case of CC(=O)Oc1c(C)c(C)c2c(c1C)CC[C@@](C)(CCC[C@H](C)CCC[C@H](C)CCCC(C)C)O2, the Potency is reported as “inactive”. For C[C@@H]1CC[C@@]2(OC1)O[C@H]1C[C@H]3[C@@H]4CC[C@H]5C[C@@H](O)CC[C@]5(C)[C@H]4CC(=O)[C@]3(C)[C@H]1[C@@H]2C, the activity change, negative = cytotoxic was 9.93% [at 6.18 µM] (inactive). In the case of CCOc1ccc2ccccc2c1C(=O)N[C@@H]1C(=O)N2[C@@H]1SC(C)(C)[C@@H]2C(=O)O, the Potency is reported as “inactive”. In the case of N[C@@H](CSSC[C@H](N)C(=O)O)C(=O)O, the activity change, negative = cytotoxic is reported as 6.93% [at 0.73 µM] (inactive). For CNC(=O)Oc1ccc2c(c1)[C@]1(C)CCN(C)[C@@H]1N2C, the Potency was “inactive”. In the case of COc1cc2[nH]c(=O)[nH]c(=O)c2cc1OC, the Potency is reported as “inactive”. With CCN(CC)CCNC(=O)c1c(C)[nH]c(/C=C2\C(=O)Nc3ccc(F)cc32)c1C the Potency was 1.23 µM (active). With CC(C)C(=O)c1c(C(C)C)nn2ccccc12 the Potency was “inactive”. For O=C(O)c1ccccc1O, the Potency was “inactive”. With O=c1cc(CO)occ1O the Potency was “inactive”. In the case of O=C1Nc2ccc(Cl)cc2[C@@](C#CC2CC2)(C(F)(F)F)O1, the Potency is reported as 27.6 µM (active). With CCC(=O)Nc1ccc(O)cc1 the Potency was “inactive”. In the case of C[C@H](N)[C@H](O)c1cccc(O)c1, the Potency is reported as “inactive”. In the case of C[C@]12C[C@H](O)[C@H]3[C@@H](CCC4=CC(=O)CC[C@@]43C)[C@@H]1CC[C@@H]2C(=O)CO, the Potency is reported as “inactive”. With CC1(C)[C@@H]2CC[C@@]1(C)C(=O)C2 the Potency was “inactive”. With CCCOC(=O)c1ccccc1 the Potency was “inactive”. With CC[C@@]1(c2ccccc2)NC(=O)N(C)C1=O the Potency was “inactive”. With COCCOC(=O)C1=C(C)NC(C)=C(C(=O)OC/C=C/c2ccccc2)C1c1cccc([N+](=O)[O-])c1 (stereo not given) the Potency was 19.5 µM (active). With O=c1[nH]c(=O)c2[nH]c(=O)[nH]c2[nH]1 the activity change, negative = cytotoxic was -8.33% [at 11.5 µM] (inactive). For Cc1cccc(Nc2cc(Cl)nc(SCC(=O)O)n2)c1C, the Potency was “inactive”. With CO/N=C(\C(=O)N[C@@H]1C(=O)N2C(C(=O)O)=C(CSc3nc(=O)c(O)nn3C)CS[C@H]12)c1csc(N)n1 the Potency was “inactive”. For CN1[C@@H]2CC(OC(=O)[C@H](CO)c3ccccc3)C[C@H]1[C@@H]1O[C@@H]12 (stereo not given in full), the Potency was “inactive”. For NC(CSCC(=O)O)C(=O)O (stereo not given), the Potency was “inactive”. In the case of C=Cc1c(C)c2cc3[nH]c(cc4nc(cc5nc(cc1[nH]2)C(C)=C5CCC(=O)O)C(CCC(=O)O)=C4C)c(C)c3C=C, the Potency is reported as “inactive”. For C[C@@H]1CN(c2c(F)c(F)c3c(=O)c(C(=O)O)cn(C4CC4)c3c2F)C[C@H](C)N1, the Potency was “inactive”. For Cc1c(Cl)cccc1Nc1ccccc1C(=O)O, the Potency was “inactive”. With CC(=O)O[C@@]12CO[C@@H]1C[C@H](O)[C@@]1(C)C(=O)[C@H](O)C3=C(C)[C@@H](OC(=O)[C@H](O)[C@@H](NC(=O)OC(C)(C)C)c4ccccc4)C[C@@](O)([C@@H](OC(=O)c4ccccc4)[C@H]21)C3(C)C the Potency was 0.0031 µM (active). In the case of CS(=O)(=O)c1ccc([C@@H](O)[C@@H](CF)NC(=O)C(Cl)Cl)cc1, the Potency is reported as “inactive”. For CC[C@H]1CN2CCc3cc(OC)c(OC)cc3[C@@H]2C[C@@H]1C[C@H]1NCCc2cc(OC)c(OC)cc21, the Potency was 0.347 µM (active). For CC(C)(C)C(=O)NCCCC(=O)O, the Potency was “inactive”. In the case of CCOC(CN1CCN(CC(C)C(=O)c2ccccc2)CC1)c1ccccc1 (stereo not given), the Potency is reported as “inactive”. With Oc1ccc(C(O)CNCCCCCCNCC(O)c2ccc(O)c(O)c2)cc1O (stereo not given) the Potency was “inactive”. For OCc1cc(C(O)CNCCCCCCOCCCCc2ccccc2)ccc1O (stereo not given), the Potency was 19.5 µM (active). In the case of Nc1ccc(S(=O)(=O)Nc2ccc(Cl)nn2)cc1, the Potency is reported as “inactive”. With Cn1c(=O)c2c(ncn2CC2OCCO2)n(C)c1=O the Potency was “inactive”. With CCCn1cnc2c1c(=O)n(CCCCC(C)=O)c(=O)n2C the Potency was “inactive”. With CCC(=O)c1ccc(O)cc1 the Potency was “inactive”. With CC(C)c1c(C(=O)Nc2ccccc2)c(-c2ccccc2)c(-c2ccc(F)cc2)n1CC[C@@H](O)C[C@@H](O)CC(=O)O the Potency was 15.5 µM (active). With C=CCn1c(=O)n([C@@H]2O[C@H](CO)[C@@H](O)[C@H]2O)c2nc(N)[nH]c(=O)c21 the Potency was “inactive”. In the case of O=C1NS(=O)(=O)c2ccccc21, the Potency is reported as “inactive”.
